PubChem BioAssay (NCI)
This is part of a sample that, as a whole, favours compounds with a hit. Of some 83,000 tested, about 20% had one in any assay.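 Values shown are percent growth following 48 h exposure of cells in 96-well plates to a single concentration of compound; below 10 was considered active.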 Unmarked numbers belong to inactive results. Calls of active or inactive are those of the source.

The molecules below were run on A498 renal (assay: NCI-60 one-dose screen, 48 h (100 = growth as untreated, 0 = no growth, -100 = all killed)). Settings: 10 µM unless noted.
`COc1ccc(/C=C/c2nc(Nc3ccc(S(=O)(=O)Nc4cc(C)on4)cc3)c3ccccc3n2)cc1` was tested, and the growth was 1.73% (active).
With `NS(=O)(=O)c1ccc(CCN2C(=O)c3cc(Cl)c(Cl)cc3C2=O)cc1` the growth was 104%.
`C/C=C(\C)C(=O)NC1=CC[C@@]2(C)C(=CCC3C2CC[C@@]2(C)C3CC[C@@H]2C(C)N(C)C)C1=O` (some centres undefined) was tested, and the growth was 71.2%.
For `O=c1c2c(c(=O)n1O)c1c3ccc[nH]c3nc1c1nc3[nH]cccc3c12`, the growth was 94.5%.
With `Cc1ccc(C(=O)/C(=C\c2ccc([N+](=O)[O-])cc2)S(=O)Cc2ccc(F)cc2)cc1` (centres undefined) the growth was 68.7%.
For `O=C(Nc1ncc(Cc2cc(Cl)ccc2Cl)s1)c1cccs1`, the growth was 65.3%.
`O=C(C[n+]1cccc2ccccc21)c1ccc(O)c(O)c1` gave a growth of 88.4%.
In the case of `OCc1cnccc1NCCCCOc1ccc(Oc2ccccc2)cc1`, the growth is reported as 76.9%.
`Oc1cccc(CCc2ccc(Oc3cc(CCc4cccc(O)c4)cc(O)c3O)cc2)c1` was tested, and the growth was 95.2%.
In the case of `CC/C(=C\c1ccc(OC)cc1)C(=O)c1ccc(OC)cc1`, the growth is reported as 103%.
Molecule `CN1C(N2CCN(S(=O)(=O)c3ccccc3)CC2)=NS(=O)(=O)c2ccccc21` has a growth of 155%.
`O=C1Nc2ccc(F)cc2/C1=C\c1c(-c2ccccc2)nc2ccccn12` showed a growth of 43.1%.
Work on `O=C(Cn1c(C(=O)c2ccccc2)nc2ccccc21)c1ccc(F)cc1` yielded a growth of 86.5%.
Work on `COc1ccc(C(=O)c2nc3ccccc3n2CC(=O)c2ccc(Cl)cc2)cc1` yielded a growth of 72.5%.
